Source: PubChem BioAssay
Compounds with a hit are over-represented: about 2.3% of the library has one in this group of screens.
GLD-1 RNA inh: GLD-1-TGE RNA interaction inhibition (C. elegans). AID 2280. 320,000 tested, 0.44% active. inhibition, % at 5.96 µM. purified GLD-1 + fluorescein TGE RNA, fluorescence polarization;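 active means percent inhibition above a per-plate cutoff, the plate mean of test compounds plus 3 SD, cut at about 30% in these data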;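 further: 0% = DMSO wells with GLD-1 and probe and 100% = wells lacking GLD-1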
MCL1 BIM primary: MCL1-BIM-BH3 interaction inhibition (human); Q07820; GST-MCL1 / FITC-Bim-BH3 fluorescence polarization; inhibition, % at 10.9 µM; AID 2057; 320,000 tested, 0.68% active;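 active means inhibition above the mean inhibition of all tested compounds plus 3 SD, set per campaign, cut at about 40% in these data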;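 further: 0% = DMSO wells and 100% = unlabeled Bim-BH3 peptide control; higher means more loss of mP so more displacement of Bim peptide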
Target sequence (Q07820 whole entry, looked up): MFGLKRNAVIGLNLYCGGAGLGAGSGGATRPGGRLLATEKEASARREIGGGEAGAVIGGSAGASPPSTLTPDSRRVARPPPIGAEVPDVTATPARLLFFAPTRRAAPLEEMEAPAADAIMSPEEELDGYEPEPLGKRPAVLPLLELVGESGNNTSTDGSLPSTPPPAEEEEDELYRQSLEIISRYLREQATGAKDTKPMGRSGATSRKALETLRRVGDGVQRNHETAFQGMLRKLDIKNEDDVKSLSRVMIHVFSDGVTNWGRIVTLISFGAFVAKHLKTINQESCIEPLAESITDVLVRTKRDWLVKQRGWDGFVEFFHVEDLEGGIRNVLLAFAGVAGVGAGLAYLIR
Bim-Mcl-1: inhibitors of Bim-Mcl-1 interaction, human | Q07820 | Bead-based flow cytometry, Bim peptide-Mcl-1 binding | 190,000 tested, 0.1% active | inhibition, % at 10 µM | AID 1009; in the data active means inhibition above about 40%;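 further: 0% = no compound tracer wells and 100% = peptide blocker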
Mcl1 Noxa PPI: Mcl-1/Noxa interaction inhibition; inhibition, % at 21.7 µM; AID 1022; 220,000 tested, 1.5% active; Q07820; TR-FRET Mcl-1/Noxa peptide binding, 2 h;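 active means compounds that cut the protein-peptide binding signal by more than 50% relative to plate controls in a single-dose test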;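 further: His-tagged Mcl-1 with rhodamine Noxa BH3 peptide and terbium anti-His antibody; 0% = Mcl-1 plus Noxa peptide wells and 100% = peptide-only wells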
Mcl1 Bid PPI: disrupts binding of human Mcl-1 to Bid peptide; Q07820; TR-FRET Mcl-1/Bid-Dy647 peptide binding, 1536-well; inhibition, % at 21.7 µM; 220,000 tested, 0.97% active;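 active means compounds that cut the binding signal by more than half at the single screening dose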;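 further: His-tagged Mcl-1 with europium anti-His antibody binding Bid BH3 peptide; 0% = Mcl-1 plus peptide wells and 100% = peptide-only wells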
BCLXL inh: Bcl-xL (human) inhibition. Q07817. GST-Bcl-xL / FITC-Bim BH3 peptide fluorescence polarization. inhibition, % at 10.9 µM. 320,000 tested, 0.7% active. AID 2129;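 active means inhibition above the mean of all tested compounds plus 3 SD, cutoff set per campaign, cut at about 30% in these data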;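 further: 0% = DMSO wells and 100% = unlabeled Bim-BH3 peptide competitor; inhibitors lower millipolarization by displacing the labeled peptide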
Target sequence (Q07817 whole entry, looked up): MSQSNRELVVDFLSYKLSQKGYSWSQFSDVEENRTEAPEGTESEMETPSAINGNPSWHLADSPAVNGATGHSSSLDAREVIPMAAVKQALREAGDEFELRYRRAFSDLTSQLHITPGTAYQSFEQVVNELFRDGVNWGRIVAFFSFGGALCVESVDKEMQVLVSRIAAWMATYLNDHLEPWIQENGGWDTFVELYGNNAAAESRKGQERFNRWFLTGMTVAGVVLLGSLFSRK
* hit, by the source's call; . = no result given.

SMILES	GLD-1 RNA inh	MCL1 BIM primary	Bim-Mcl-1	Mcl1 Noxa PPI	Mcl1 Bid PPI	BCLXL inh
Fc1ccc(Cn2nnnc2C(c2ccc(Cl)cc2)N2CCSCC2)cc1 (stereo not drawn)	7	8	43*	11	14	6
Cc1cccc(N(CC(=O)NCc2ccco2)C(=O)CCC(=O)Nc2nccs2)c1	4	4	0	-2	-38	-3
CCOc1ccc2nc(N3C(=O)/C(=C/c4ccc(Cl)cc4)NC3=S)sc2c1	.	.	-5	86*	93*	.
COc1ccc(CN=C2NN=C(c3ccc(Cl)cc3)CS2)cc1	-14	1	-1	58*	-13	2
Cc1cccc(Nc2nnc(SCC(=O)c3c(N)n(C4CC4)c(=O)[nH]c3=O)s2)c1	-6	-10	.	.	.	-10
CCn1nc([N+](=O)[O-])c2c(-c3nc4ccccc4o3)c(N)n(CCCOC)c2c1=O	8	34	1	52*	27	4
CC(C)(C)N=C1NN=C(c2ccc(Cl)cc2)CS1	-2	-11	.	5	-33	-1
COc1ccccc1NC(=O)c1cnc(SCC(=O)NCC2CCCO2)n(C)c1=O (stereo not drawn)	3	-5	.	.	.	-3
COc1ccc2c(=O)c3c(=O)n(-c4ccc(C)cc4)c(-c4ccccc4)nc3oc2c1	5	7	.	81*	48	8
CCOc1ccccc1C(=O)NC1CC2CCCC(C1)N2Cc1nnnn1Cc1ccco1 (stereo not drawn)	2	-11	-2	4	-25	-5
COc1ccc(C(=S)N2CCCCCC2)cc1	5	18	41*	15	-6	9
CCNCCC(=O)N1c2ccccc2Sc2ccc(C(F)(F)F)cc21	-10	-5	.	.	.	-1
CN1CCN(Cc2oc(CO)cc(=O)c2O)CC1	2	11	-2	-19	-102	7
CSc1cccc(NC(=O)Nc2ccccc2C(N)=O)c1	-1	-17	.	11	-6	-2
CC(C)N(C(=O)CSc1nnnn1-c1ccc2c(c1)OCO2)C(C)C	6	-10	-3	-1	65*	-6
COc1ccc(NC(=O)/C(C#N)=C/c2ccc[nH]2)c(OC)c1	-5	9	.	.	.	21
CCOc1cc(C=O)ccc1OCC(N)=O	6	4	-1	17	-20	4
CCCCn1c(N)c(N(CC)C(=O)c2cccs2)c(=O)[nH]c1=O	4	.	.	.	.	.
CCC(=O)c1ccc(OCC(O)CN2CCOCC2)cc1 (stereo not drawn)	2	4	0	4	-1	4
CCCCc1c(C)nc2c(OC)cccc2c1SCCC(=O)O	-5	8	0	52*	6	5
COc1ccc(NC(=O)CN(C)C(=O)C2(c3ccccc3)CCCC2)cc1	7	.	.	.	.	.
O=C1NC(=S)S/C1=C\C=C\c1ccc([N+](=O)[O-])o1	.	.	.	103*	21	.
Fc1ccc2[nH]c3c(NCc4ccccc4)ncnc3c2c1	6	4	.	.	.	9
Cc1cc(C(=O)N2CCN(c3ccc([N+](=O)[O-])cc3)CC2)n[nH]1	0	4	.	.	.	7
CCC(C(=O)NC(C)(C)C)N(Cc1ccco1)C(=O)CNS(=O)(=O)c1ccc(OC)cc1 (stereo not drawn)	2	7	.	.	.	3
SMILES	GLD-1 RNA inh	MCL1 BIM primary	Bim-Mcl-1	Mcl1 Noxa PPI	Mcl1 Bid PPI	BCLXL inh
Cc1ccc(-c2csc(NC(=O)c3ccc(F)cc3)c2C(=O)O)cc1	-2	5	.	.	.	11
CC1CCC(=C(C#N)c2nc(-c3cc4ccccc4oc3=O)cs2)CC1 (stereo not drawn)	-4	5	0	10	-16	4
O=C(COc1ccc([N+](=O)[O-])cc1)NNC(=O)Nc1cccc(F)c1	-3	3	.	.	.	2
CCCn1c(=O)c(C#N)cn(C2CC2)c1=O	9	-2	.	-10	-26	2
COc1cc(C(=O)N(CCN(C)C)CC2CCCN(Cc3ccccc3F)C2)ccc1C (stereo not drawn)	3	-3	.	.	.	0
CCOC(=O)c1ccccc1NC(=O)c1ccc2nccnc2c1	-1	6	-1	51*	-45	8
Cc1cc(-c2n[nH]c(=S)n2/N=C/c2ccc(Cl)c([N+](=O)[O-])c2)n[nH]1	-1	-17	-12	12	-96	-25
CCN1C(=O)N(c2cccc3ccccc23)C(C)=CC1(C)C	-7	1	-2	18	-35	-2
COCCCn1c(=N)c(C(N)=S)cc2c(=O)n3cccc(C)c3nc21	-1	27	.	.	.	34*
Cc1ccc(Cn2c(=S)[nH]c3ccc(N4CCOCC4)cc3c2=O)o1	-3	22	3	73*	-4	19
COc1ncccc1C(=O)N1CCCC(N2CCN(c3cccc(Cl)c3)CC2)C1 (stereo not drawn)	4	6	.	.	.	3
COc1cc(/C=N/NC(=O)c2ccc(Cn3cc([N+](=O)[O-])cn3)o2)cc(Br)c1O	9	-4	0	56*	-23	1
COc1ccc2[nH]c(O)c(N=NC(=O)Cc3cccs3)c2c1	-5	32	.	61*	-55	10
CC(C)c1cc[n+](-c2nc([O-])sc2C=O)cc1	12	45*	0	1	-17	42*
C=CCc1c(C)[nH]c2c(OC)cccc2c1=S	-5	8	-1	60*	26	12
COC(=O)CSc1nc(N)c(C#N)c(-c2ccc(O)cc2)c1C#N	5	4	.	39	57*	2
COc1cc(C2C(C#N)=C(N)OC3=C2C(=O)CCC3)c([N+](=O)[O-])cc1OC (stereo not drawn)	98*	194*	2	97*	-18	156*
Cc1cc(NC(=O)C(=O)NCCN2CCN(C(=O)c3cccs3)CC2)ccc1Br	-1	2	-1	-5	-10	3
COc1cccc(NS(=O)(=O)c2ccc3[nH]cc(C(=O)N(C)Cc4ccco4)c(=O)c3c2)c1	1	7	0	10	58*	10
Cc1ccc(C(=O)C(C(=O)/C=C/c2ccccc2)=C2SCCCS2)cc1	0	9	58*	2	3	6
CC1C(=O)CCN(C(C)C)C1C (stereo not drawn)	1	-3	2	2	90*	2
COC(=O)C1=C(O)/C(=C\c2ccc(CNS(=O)(=O)c3ccc(Cl)cc3)o2)N=C1C	8	26	-5	31	-26	20
COc1cccc(-c2nc3c(c(=O)[nH]c(=O)n3Cc3ccccc3)n2CCO)c1OC(F)F	-2	-4	.	.	.	3
Cc1cc(NC(=O)c2cc3cccc([N+](=O)[O-])c3[nH]2)ccc1F	-4	-8	.	54*	-2	2
CCC(CC)C(=O)Nc1nnc(SCC(=O)NC2CC2)s1	-3	-2	.	.	.	-2
